{"source": "PubChem BioAssay (EPA / NIEHS)", "key": {"[1]": {"test": "CCTE_Shafer_MEA_acute_AB: CCTE's Alamar Blue Assay for Cytotoxicity in the Neural Acute Assay, Shafer Lab (AID 2284069; active = hit-call score of the fitted dose curve at least 0.9, where 1 is the maximum;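 also: active compounds lower the viability signal compared with DMSO wells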)", "method_in_brief": "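Metabolic activity in chemically exposed rat cortical neurons (MEA cultures, day 13/15 post-plating) measured via CellTiter Blue resazurin reduction, 544/590 nm fluorescence; fitted relative to DMSO, with signal loss indicating reduced viability.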"}, "[2]": {"test": "UKN5_HCS_SBAD2_neurite_outgrowth: University of Konstanz (UKN) Leist Lab Neurite Outgrowth Assay in human iPSC-derived immature Dorsal Root Ganglia Neurons (UKN5) (AID 2284070)", "details": "actives raise or lower the signal", "method_in_brief": "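Neurite outgrowth is quantified as calcein-AM-labelled neurite area in human iPSC-derived peripheral neurons treated for 24 h, starting 1 h after plating in medium with CHIR99021 (1.5 uM), SU5402 (5 uM) and DAPT (5 uM).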"}, "[3]": {"test": "UKN2_HCS_IMR90_neural_migration: University of Konstanz (UKN) Leist Lab Neural Crest Cell Migration Assay in human induced IMR90 Pluripotent Stem Cells (UKN2) (AID 2284204)", "details": "actives raise or lower the signal", "method_in_brief": "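Using a 96-well stopper format with PLO/laminin/fibronectin coating, neural crest cells from iPSC migrate in cytokine-supplemented N2-S medium; after 24 h, chemicals are applied for a further 24 h, then cells are imaged after dye staining.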"}, "[4]": {"test": "UKN4_HCS_LUHMES_neurite_outgrowth: University of Konstanz (UKN) Leist Lab Neurite Outgrowth Assay in human LUHMES cells (UKN4) (AID 2284206)", "details": "actives raise or lower the signal", "method_in_brief": "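Neurite area in dopaminergic-model LUHMES neurons is measured by high-content imaging of calcein-AM after 24 h treatment starting shortly after day-2 replating; Hoechst staining tracks viability.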"}, "[5]": {"test": "TAMU_PeakParms_SingleDonor1434_Chronotropy: Texas A&M University (TAMU) 1.5-hr Human Induced Pluripotent Stem Cell (iPSC)-derived Cardiomyocytes Calcium (Ca+2) Flux Assay for Cardiotoxicity: Chronotropy (changes in peak frequency) (AID 2284217)", "details": "actives raise or lower the signal", "method_in_brief": "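Beat frequency of single-donor iPSC cardiomyocytes was recorded through a calcium-sensitive dye 1.5 hours after exposure to four concentrations up to 100 uM. An EC05 point of departure was derived.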"}, "[6]": {"test": "CCTE_Mundy_HCI_hN2_NOG_NeuriteCount: CCTE's Neurite Outgrowth Assay in human hN2 cells for Neurite Count, Mundy Lab (AID 2284219; active = hit-call score of the fitted dose curve at least 0.9, where 1 is the maximum)", "method_in_brief": "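In this morphology assay, hNP1-derived neurons received test chemical 2 h post-plating and were fixed two days later in warm paraformaldehyde/sucrose containing Hoechst 33342. Neurites, labelled by rabbit anti-βIII-tubulin (1:800) and Alexa Fluor-488 (1:500), were counted automatically.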"}}, "note": "Records with an inconclusive call do not appear. Calls of active or inactive are those of the source. The calls were made as follows, unless noted: active = hit-call score of the fitted dose curve at least 0.9, where 1 is the maximum; inactive = score below 0.9."}
{"molecule": "Oc1c(Cl)cc(Cl)c(Cl)c1Cc1c(O)c(Cl)cc(Cl)c1Cl", "values": [{"measurement": "outcome", "setting": "[1]", "result": "inactive"}, {"measurement": "AC50", "setting": "[2]", "result": "78 µM (active)"}, {"measurement": "AC50", "setting": "[3]", "result": "0.885 µM (active)"}, {"measurement": "AC50", "setting": "[4]", "result": "7.47 µM (active)"}, {"measurement": "outcome", "setting": "[5]", "result": "inactive"}, {"measurement": "AC50", "setting": "[6]", "result": "1.42 µM (active)"}]}
{"molecule": "COCCOCCOCCO", "values": [{"measurement": "outcome", "setting": "[3]", "result": "inactive"}]}
{"molecule": "CC(C)NCC(O)COc1ccc(CC(N)=O)cc1", "note": "(stereo not drawn)", "values": [{"measurement": "outcome", "setting": "[5]", "result": "inactive"}]}
